Data on 22 sequences can be found in the OligoGym collection.
Also: reference of the scale not given here.

The first experiment addresses SULT1A2. Description: pooled miR-30 sensor sort-seq; sequence = guide strand. As to conditions: shRNA.
Regarding TCTTGCACGTGCTGGTACCAGG, the sensor-assay potency score (higher = more potent) was -1.6.
Same read-out and setting: next, TGGTCCATGAACTCCCGGCGGA: -1.53.
As for TTTTTCAGAGTCTCCATCCCTG, the sensor-assay potency score (higher = more potent) is -0.0359.
As to TTATTCTGGAGCCTCTTGGTCA, the sensor-assay potency score (higher = more potent) is -0.61.
On the same count and under the same terms, for TTTATTCTGGAGCCTCTTGGTC the value was -0.833.
Same read-out and setting: for TCCAGCCATGAACTTCTCCAGG the value was -1.76; for ACCCATAGGACACTTCTCCAGC, -2.4; for TGAGGTCCACAGTCTCCTCTGG, -0.796.
Still for that read-out and setting: next, TAGGAAACCGCCACATCCTTTG: -0.928.
Turning to ATGAGGTCCACAGTCTCCTCTG, the sensor-assay potency score (higher = more potent) was -1.

The target of the next experiment is SULT6B1. The description is as above. Conditions: shRNA.
As for TGTCCTTTCATGAACTGTCTGA, the sensor-assay potency score (higher = more potent) was 0.266.
On to TGGAATATCGGGGACATCGTTG, for which the sensor-assay potency score (higher = more potent) is -1.15.
For the sequence TATTCTCGAAGATAGACCCAGG, the sensor-assay potency score (higher = more potent) was -0.373.
Still for that read-out and setting: for TAATTTGTCATAGTGGAGGTGA the value was 0.271; for TAATTCACTGACAATGTGGAGA, -0.0659.
Same read-out and setting: next, TTATTCTCGAAGATAGACCCAG: -0.349; TGAACTTAACATTGTCGCCATC: -1.22; TATGAACTTAACATTGTCGCCA: 0.543.
In the case of TACTGCTGTATCTTTAGGGTTT, the sensor-assay potency score (higher = more potent) is -0.446.
On the same count and under the same terms, for TATTAATTCACTGACAATGTGG the value was -0.366.
The same measure, in the same setting: for TATAATATGAACTTAACATTGT the value was -0.395; for TAATATGAACTTAACATTGTCG, 0.349.
